Measured values from PubChem BioAssay (Tox21).
Results filed as inconclusive are left out. Calls of active or inactive are those of the source. Unless noted, the call rests on the fitted dose curve.

What was measured:
[1] = Nuclear factor erythroid 2-related factor 2/antioxidant responsive element (Nrf2/ARE) small molecule agonists: qHTS cell viability counter screen in human keratinocytes (AID 1919968; active means well fitted curve in the direction sought with a large enough effect in the repeat runs; an effect the other way counts as inactive or inconclusive; further: nearly all actives have a fitted effect of over 55% in size)
Method in brief: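 Cells of the KeratinoSens line were plated at 1,500 per well and left for 5 h before compound transfer from DMSO stocks. After a 23 h incubation (37 C, 5% CO2), CellTiter-Fluor was added. Signal was taken as fluorescence intensity 1 h later.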

[2] = Nuclear factor erythroid 2-related factor 2/antioxidant responsive element (Nrf2/ARE) small molecule agonists: luciferase reporter gene qHTS assay in human keratinocytes (AID 1919969); further: nearly all actives have a fitted effect of over 35% in size
[3] = biological target: Gonadotropin-releasing hormone receptor (Homo sapiens) (UniProt P30968); test: Human gonadotropin-releasing hormone receptor (GnRHR) small molecule agonists, calcium flux assay in GnRHR-HEK293 cells (AID 1920063); further: nearly all actives have a fitted effect of over 35% in size
Chain of Gonadotropin-releasing hormone receptor (Homo sapiens) (P30968 whole entry, looked up): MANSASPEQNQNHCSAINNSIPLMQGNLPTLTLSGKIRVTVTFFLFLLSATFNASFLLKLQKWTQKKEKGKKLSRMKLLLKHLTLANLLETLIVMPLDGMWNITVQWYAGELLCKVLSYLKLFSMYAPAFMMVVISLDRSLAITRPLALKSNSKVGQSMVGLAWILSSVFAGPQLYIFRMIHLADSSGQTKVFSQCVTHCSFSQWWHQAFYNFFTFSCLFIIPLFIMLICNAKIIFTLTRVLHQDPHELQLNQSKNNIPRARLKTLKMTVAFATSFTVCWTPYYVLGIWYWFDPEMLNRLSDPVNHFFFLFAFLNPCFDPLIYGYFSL
Method in brief: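 Compounds dissolved in DMSO are pin-transferred onto dye-loaded GnRHR-HEK293 cells, which were seeded 18 h before at 37 C/5% CO2. Calcium signal is read as fluorescence intensity at 1 s intervals for 3 min.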

[4] = biological target: KiSS-1 receptor (Homo sapiens) (UniProt Q969F8); test: Human kisspeptin (KISS1R) small molecule agonists, calcium flux assay in KISS1R-HEK293 cells (AID 1920064; active means well fitted curve in the direction sought with a large enough effect in the repeat runs; an effect the other way counts as inactive or inconclusive)
Chain of KiSS-1 receptor (Homo sapiens) (Q969F8 whole entry, looked up): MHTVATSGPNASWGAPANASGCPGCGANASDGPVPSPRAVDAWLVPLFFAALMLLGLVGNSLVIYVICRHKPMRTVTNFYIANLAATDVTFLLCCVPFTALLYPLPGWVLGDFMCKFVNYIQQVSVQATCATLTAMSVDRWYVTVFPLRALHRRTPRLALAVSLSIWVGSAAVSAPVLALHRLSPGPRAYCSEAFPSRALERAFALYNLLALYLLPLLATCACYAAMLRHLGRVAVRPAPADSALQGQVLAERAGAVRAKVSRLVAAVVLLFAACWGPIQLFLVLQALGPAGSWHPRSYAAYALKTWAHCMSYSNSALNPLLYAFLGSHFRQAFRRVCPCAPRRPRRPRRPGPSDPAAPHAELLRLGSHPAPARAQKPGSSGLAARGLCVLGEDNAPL
Method in brief: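 Cell line: HEK293, stable human KISS1R. Dye loading 1 h at 37 C after 18 h culture. Read: kinetic fluorescence, 480/540 nm, 3 min at 1 s intervals.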

[5] = G protein-coupled receptor (GPCR) small molecule agonists, calcium flux assay: HEK293 wild type cell line counter screen (AID 1920065)
Method in brief: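 Tox21 10K compounds, 15 concentrations each in triplicate, pin-transferred in DMSO onto dye-loaded cells; kinetic read at 480/540 nm for 3 min, 1 s intervals.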

[6] = p53 small molecule agonists, cell-based qHTS assay with human liver microsomes (AID 1963577)
Method in brief: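 Compounds act here after metabolic activation: human liver microsomes and NADPH, both at 0.5 mg/mL final, were co-added to p53RE-bla cells. Incubation ran 16 h at 37 C, followed by LiveBLAzer detection.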

[7] = p53 small molecule agonists, cell-based qHTS assay with rat liver microsomes (AID 1963578)
Method in brief: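 Read-out is beta-lactamase reporter fluorescence (LiveBLAzer, 2 h, room temperature, dark) in p53RE-bla cells treated 16 h at 37 C with compound, rat liver microsomes and NADPH, both 0.5 mg/mL final.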

[8] = p53 small molecule agonists, cell-based qHTS assay with human liver microsomes: qHTS cell viability counter screen (AID 1963579); further: nearly all actives have a fitted effect of over 45% in size
Method in brief: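 Cells carrying the p53 response-element beta-lactamase reporter are treated for 16 h at 37 C with test compounds in the presence of human liver microsomes and NADPH (both 0.5 mg/mL final); ATP-based CellTiter-Glo luminescence then reports viability.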

[9] = p53 small molecule agonists, cell-based qHTS assay with rat liver microsomes: qHTS cell viability counter screen (AID 1963580); further: nearly all actives have a fitted effect of over 45% in size
Method in brief: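 Luminescent ATP readout (CellTiter-Glo, 30 min at room temperature) reports viability of p53RE-bla HCT-116 cells after 16 h at 37 C with test compounds under metabolic activation by rat liver microsomes and NADPH at 0.5 mg/mL final each.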

[10] = p53 small molecule agonists, cell-based qHTS assay: qHTS cell viability counter screen (AID 1963581); further: nearly all actives have a fitted effect of over 45% in size
Method in brief: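 ATP content measured by luminescence in HCT-116 p53RE-bla cells treated 16 h at 37 C, same wells as the reporter screen.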

[11] = p53 small molecule agonists, cell-based qHTS assay (AID 1963582; active means well fitted activation curve with a large enough effect in the signal ratio in the repeat runs, not every such curve was filed as active; the % refers to the signal ratio)
Method in brief: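 16 h compound exposure (37 C) of p53 response element–bla cells, preceded by 5 h recovery at 37 C/5% CO2; read-out via LiveBLAzer B/G FRET substrate, 2 h RT, fluorescence intensity.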

[12] = biological target: 5-hydroxytryptamine receptor 2A (Homo sapiens) (UniProt P28223); test: 5-hydroxytryptamine receptor 2A (HTR2A) small molecule antagonists, cell-based qHTS assay (AID 1963586); further: nearly all actives have a fitted effect of over 45% in size
Chain of 5-hydroxytryptamine receptor 2A (Homo sapiens) (P28223 whole entry, looked up): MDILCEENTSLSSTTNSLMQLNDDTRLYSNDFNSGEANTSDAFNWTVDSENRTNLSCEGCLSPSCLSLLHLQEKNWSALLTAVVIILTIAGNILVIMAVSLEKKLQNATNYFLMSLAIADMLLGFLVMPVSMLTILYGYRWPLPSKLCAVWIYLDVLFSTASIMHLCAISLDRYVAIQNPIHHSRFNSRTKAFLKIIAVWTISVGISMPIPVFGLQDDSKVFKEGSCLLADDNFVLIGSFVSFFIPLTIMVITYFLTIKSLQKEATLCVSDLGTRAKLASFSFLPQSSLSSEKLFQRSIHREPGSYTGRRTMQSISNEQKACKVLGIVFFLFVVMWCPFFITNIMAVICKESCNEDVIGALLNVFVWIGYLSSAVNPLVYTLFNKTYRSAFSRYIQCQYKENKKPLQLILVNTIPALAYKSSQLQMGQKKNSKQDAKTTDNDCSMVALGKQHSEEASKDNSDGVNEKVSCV
Method in brief: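 CHO cells stably expressing human HTR2A were plated for 18 h at 37 C, then loaded with calcium dye for 1 h. Compounds were preincubated 5 min at room temperature before DOI (4 nM solution) was added. Kinetic fluorescence was read for 3 min.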

[13] = biological target: 5-hydroxytryptamine receptor 2A (Homo sapiens) (UniProt P28223); test: 5-hydroxytryptamine receptor 2A (HTR2A) small molecule agonists, cell-based qHTS assay (AID 1963587); further: nearly all actives have a fitted effect of over 30% in size
Method in brief: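 HTR2A-CHO cells, plated 18 h at 37 C/5% CO2, dye-loaded 1 h at 37 C; compounds in DMSO added by pin tool (agonist mode). Intracellular calcium flux read as kinetic fluorescence on FDSS over 2 min at 1 s intervals.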

[14] = biological target: Muscarinic acetylcholine receptor M1 (Homo sapiens) (UniProt P11229); test: Cholinergic receptor muscarinic 1 (CHRM1) small molecule antagonists, cell-based qHTS assay (AID 1963588); further: nearly all actives have a fitted effect of over 40% in size
Chain of Muscarinic acetylcholine receptor M1 (Homo sapiens) (P11229 whole entry, looked up): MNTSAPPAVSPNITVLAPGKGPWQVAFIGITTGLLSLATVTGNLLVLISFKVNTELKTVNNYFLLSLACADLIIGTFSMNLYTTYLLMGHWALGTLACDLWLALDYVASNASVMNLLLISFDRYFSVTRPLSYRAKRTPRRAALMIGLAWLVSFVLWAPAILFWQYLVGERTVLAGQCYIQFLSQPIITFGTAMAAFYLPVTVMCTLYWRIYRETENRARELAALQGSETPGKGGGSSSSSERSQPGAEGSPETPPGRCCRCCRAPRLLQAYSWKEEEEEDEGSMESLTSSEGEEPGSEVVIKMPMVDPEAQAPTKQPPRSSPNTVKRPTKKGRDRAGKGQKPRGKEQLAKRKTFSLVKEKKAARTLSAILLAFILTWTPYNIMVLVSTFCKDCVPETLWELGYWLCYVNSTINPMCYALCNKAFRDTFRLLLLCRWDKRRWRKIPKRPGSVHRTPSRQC
Method in brief: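 Compounds were tested at 15 concentrations in three independent runs. Dye-loaded CHRM1-CHO cells were exposed 5 min at room temperature before stimulation by acetylcholine added at 50nM. Intracellular calcium was read kinetically on FDSS for 3 min.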

[15] = biological target: Muscarinic acetylcholine receptor M1 (Homo sapiens) (UniProt P11229); test: Cholinergic receptor muscarinic 1 (CHRM1) small molecule agonists, cell-based qHTS assay (AID 1963589); further: nearly all actives have a fitted effect of over 35% in size
Method in brief: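 Homogeneous fluorescence calcium flux, agonist mode. Human M1-expressing CHO cells; compound dosed at 15 concentrations, three independent runs; signal sampled every 1 sec.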

[16] = cAMP Responsive Elements (CRE) small molecule agonists, cell-based qHTS assay (AID 1963590)
Method in brief: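 HEK 293T cells stably bearing CRE-bla were plated at 2,000 cells per well and rested 18 h. Compounds, positive controls or DMSO were added for 3 h at 37 C. LiveBLAzer B/G substrate was then loaded for 2 h at room temperature.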

[17] = biological target: Beta-2 adrenergic receptor (Homo sapiens) (UniProt P07550); test: Adrenergic beta2 receptor (ADRB2) small molecule antagonists, cell-based qHTS assay (AID 1963592); further: series mostly up to about 92 µM; nearly all actives have a fitted effect of over 50% in size
Chain of Beta-2 adrenergic receptor (Homo sapiens) (P07550 whole entry, looked up): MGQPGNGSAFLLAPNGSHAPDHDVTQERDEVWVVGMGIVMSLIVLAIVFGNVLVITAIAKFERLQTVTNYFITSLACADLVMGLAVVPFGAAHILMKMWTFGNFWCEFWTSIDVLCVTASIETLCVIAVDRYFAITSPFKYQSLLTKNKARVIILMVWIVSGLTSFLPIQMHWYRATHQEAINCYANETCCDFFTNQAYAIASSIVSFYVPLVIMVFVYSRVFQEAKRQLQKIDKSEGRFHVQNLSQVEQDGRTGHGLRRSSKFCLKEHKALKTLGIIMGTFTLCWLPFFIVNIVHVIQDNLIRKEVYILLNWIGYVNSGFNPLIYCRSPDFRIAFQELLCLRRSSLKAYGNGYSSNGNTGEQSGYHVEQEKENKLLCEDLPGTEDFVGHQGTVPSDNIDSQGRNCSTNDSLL
Method in brief: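 Assay format: CHO-ADRB2 cells, 18-20hr seeding at 37C/5% CO2, then compound plus 1nM isoproterenol agonist mix for 0.5hr RT. Homogeneous time-resolved fluorescence cAMP detection after 1hr, expressed as 665/615 nm ratio.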

[18] = biological target: D(2) dopamine receptor (Homo sapiens) (UniProt P14416); test: Dopamine D2 receptor (DRD2) small molecule agonists, cell-based qHTS assay (AID 1963594); further: nearly all actives have a fitted effect of over 35% in size
Chain of D(2) dopamine receptor (Homo sapiens) (P14416 whole entry, looked up): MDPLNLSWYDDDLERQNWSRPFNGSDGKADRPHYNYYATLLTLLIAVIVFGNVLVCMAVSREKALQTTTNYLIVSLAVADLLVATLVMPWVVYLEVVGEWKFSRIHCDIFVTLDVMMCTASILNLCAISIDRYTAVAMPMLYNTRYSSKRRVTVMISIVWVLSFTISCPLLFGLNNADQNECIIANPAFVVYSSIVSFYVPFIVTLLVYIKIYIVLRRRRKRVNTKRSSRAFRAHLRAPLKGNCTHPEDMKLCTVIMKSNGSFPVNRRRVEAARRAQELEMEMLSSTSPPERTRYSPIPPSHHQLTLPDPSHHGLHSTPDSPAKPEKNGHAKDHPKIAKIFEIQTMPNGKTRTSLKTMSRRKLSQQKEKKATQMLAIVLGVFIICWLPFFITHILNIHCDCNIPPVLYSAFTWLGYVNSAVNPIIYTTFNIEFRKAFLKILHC
Method in brief: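 HEK293 cells stably expressing DRD2 were cultured 24 h at 37 C, then given Ro20-1724 (0.1 mM final) and compounds for 10 min at room temperature. NKH477 (200nM) was then added for 30 min. cAMP was read by HTRF.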

[19] = biological target: D(2) dopamine receptor (Homo sapiens) (UniProt P14416); test: Dopamine D2 receptor (DRD2) small molecule antagonists, cell-based qHTS assay (AID 1963595; active means well fitted inhibition curve with a large enough effect in the signal ratio in the repeat runs, with a control signal flat; the % refers to the signal ratio)
Method in brief: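 Cells were plated and grown for 24 h at 37 °C. Ro20-1724 (0.1 mM final) went in first, then compound for 10 min. NKH477 (200 nM) with quinpirole (12 nM) followed for 30 min at RT, then HTRF detection reagents for 1 h.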

[20] = cAMP Responsive Elements (CRE) small molecule antagonists, cell-based qHTS assay (AID 1963591; active means well fitted inhibition curve with a large enough effect in the signal ratio in the repeat runs, not every such curve was filed as active; the % refers to the signal ratio)
Method in brief: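 First, CRE-bla HEK293T cells settled 18 h at 37 C. Next, compound and 0.25 uM final NKH477 were applied for 3 h. Last, LiveBLAzer B/G substrate was loaded for 2 h at room temperature.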

Measured: Potency

NCCOCCN
not listed: [20]
inactive: all other assays above

OCCCCCCCl
not listed: [17]
inactive: all other assays above

O=C1OC(CN2CCOCC2)CN1/N=C/c1ccc([N+](=O)[O-])o1 (configuration not stated)
not listed: [17]
inactive: all other assays above

NC(=O)Nc1ccccc1
not listed: [17]
inactive: all other assays above

CCCCCCCCCCCCCCCC(=O)NCCO
not listed: [19] | [20]
inactive: all other assays above

O=C(c1ccccc1O)c1ccccc1O
not listed: [20]
inactive: all other assays above

COc1ccc(C(=O)CC(=O)c2ccc(C(C)(C)C)cc2)cc1
not listed: [20]
inactive: all other assays above
